Results published in PubChem BioAssay (EPA / NIEHS).
Records with an inconclusive call do not appear. Calls of active or inactive are those of the source. The calls were made as follows, unless noted: active = hit-call score of the fitted dose curve at least 0.9, where 1 is the maximum; inactive = score below 0.9.

Assays:
[1] = biological target: Estrogen receptor (Homo sapiens) (UniProt P03372); experiment: OT_ERa_GFPERaERE_0480: Odyssey Thera (OT) 8-hour HeLa Transcription Induction Assay for Estrogen Receptor (AID 2283381)
Sequence of Estrogen receptor (Homo sapiens) (P03372 whole entry, looked up): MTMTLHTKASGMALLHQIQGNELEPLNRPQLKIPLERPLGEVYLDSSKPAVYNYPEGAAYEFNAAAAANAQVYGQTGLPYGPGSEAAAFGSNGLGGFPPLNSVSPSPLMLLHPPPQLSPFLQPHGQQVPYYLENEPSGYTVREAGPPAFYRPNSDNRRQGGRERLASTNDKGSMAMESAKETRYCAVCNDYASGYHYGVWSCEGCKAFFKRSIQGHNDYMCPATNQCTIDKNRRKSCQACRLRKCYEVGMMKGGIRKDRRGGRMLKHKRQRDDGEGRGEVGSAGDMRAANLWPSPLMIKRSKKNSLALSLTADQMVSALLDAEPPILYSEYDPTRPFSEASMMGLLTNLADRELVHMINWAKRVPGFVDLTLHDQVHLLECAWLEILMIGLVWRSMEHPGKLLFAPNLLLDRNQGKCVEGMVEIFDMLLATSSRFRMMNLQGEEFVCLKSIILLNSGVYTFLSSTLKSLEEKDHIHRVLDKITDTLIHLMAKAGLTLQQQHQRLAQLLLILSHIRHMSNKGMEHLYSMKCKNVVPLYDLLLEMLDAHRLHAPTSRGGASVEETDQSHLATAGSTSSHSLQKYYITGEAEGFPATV
How it was run: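 GFP-ERE reporter, HeLa, 8 h exposure. Readout: fluorescence microscopy, high-content image analysis. Fit direction positive vs DMSO negative control.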

[2] = biological target: Estrogen receptor (Homo sapiens) (UniProt P03372); experiment: OT_ERa_GFPERaERE_0120: Odyssey Thera (OT) 2-hour HeLa Transcription Induction Assay for Estrogen Receptor (AID 2283382; active = hit-call score of the fitted dose curve at least 0.9, where 1 is the maximum)
How it was run: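 Fluorescence microscopy read-out: inducible fluorescent protein reporter in HeLa cells, imaged 2 h post-dose. Signal increase over DMSO negative control fitted as single primary endpoint via high content image analysis.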

[3] = biological target: Retinoic acid receptor RXR-alpha (Homo sapiens) (UniProt P19793); experiment: OT_NURR1_NURR1RXRa_1440: Odyssey Thera (OT) 24-hour HEK293T Protein Complementation Assay for Nurr1/retinoid X receptor (RXR) (AID 2283386; active = hit-call score of the fitted dose curve at least 0.9, where 1 is the maximum)
Sequence of Retinoic acid receptor RXR-alpha (Homo sapiens) (P19793 whole entry, looked up, the tested form may be a part): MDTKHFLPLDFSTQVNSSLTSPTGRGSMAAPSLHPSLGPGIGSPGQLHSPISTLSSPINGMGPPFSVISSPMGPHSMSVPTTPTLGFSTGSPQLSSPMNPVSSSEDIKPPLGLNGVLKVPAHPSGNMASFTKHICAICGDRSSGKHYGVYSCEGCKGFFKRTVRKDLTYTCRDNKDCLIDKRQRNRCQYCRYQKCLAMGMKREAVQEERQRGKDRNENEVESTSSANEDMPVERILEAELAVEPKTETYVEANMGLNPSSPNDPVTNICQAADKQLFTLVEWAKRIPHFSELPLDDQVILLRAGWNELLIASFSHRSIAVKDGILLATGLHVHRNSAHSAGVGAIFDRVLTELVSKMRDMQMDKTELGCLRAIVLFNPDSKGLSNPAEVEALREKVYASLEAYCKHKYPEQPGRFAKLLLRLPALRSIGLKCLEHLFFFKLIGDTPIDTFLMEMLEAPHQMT
How it was run: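 Fluorescence PCA read-out; HEK293T; 24 h post-dose; bait/prey fused to reporter fragments; gain-of-signal fit vs DMSO negative control.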

[4] = biological target: Peroxisome proliferator-activated receptor gamma (Homo sapiens) (UniProt P37231); experiment: OT_PPARg_PPARgSRC1_0480: Odyssey Thera (OT) 8-hour Protein-Complementation Assay for Peroxisome Proliferator-activated Receptor Gamma / SRC-1 Co-activator (AID 2283387; active = hit-call score of the fitted dose curve at least 0.9, where 1 is the maximum;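 also: nuclear to cytoplasmic split Venus YFP fluorescence ratio reporting PPARg SRC-1 interaction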)
Sequence of Peroxisome proliferator-activated receptor gamma (Homo sapiens) (P37231 whole entry, looked up, the tested form may be a part): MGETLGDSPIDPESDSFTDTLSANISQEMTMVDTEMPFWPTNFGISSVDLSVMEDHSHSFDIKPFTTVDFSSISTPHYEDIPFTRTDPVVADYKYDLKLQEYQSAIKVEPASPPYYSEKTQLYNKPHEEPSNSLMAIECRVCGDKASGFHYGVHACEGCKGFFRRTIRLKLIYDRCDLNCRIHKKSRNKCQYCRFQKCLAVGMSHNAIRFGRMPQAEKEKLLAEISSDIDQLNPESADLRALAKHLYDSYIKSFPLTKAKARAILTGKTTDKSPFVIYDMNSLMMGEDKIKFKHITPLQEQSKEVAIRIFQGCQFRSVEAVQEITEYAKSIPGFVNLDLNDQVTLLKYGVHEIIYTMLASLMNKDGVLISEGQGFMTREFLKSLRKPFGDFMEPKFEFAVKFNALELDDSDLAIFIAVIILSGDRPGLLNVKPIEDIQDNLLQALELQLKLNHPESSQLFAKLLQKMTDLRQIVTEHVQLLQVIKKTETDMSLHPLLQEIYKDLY
How it was run: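 Protein-fragment complementation of split Venus YFP reports PPARg/SRC-1 interaction in HEK293T (transfected 48 h before treatment), exposed 8 h. Readout: N/C fluorescence ratio at 488 nm from imaging, Draq5 for segmentation, positive fit relative to DMSO.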

[5] = CEETOX_H295R_11DCORT: CeeTox H295R High-throughput Steroidogenesis Assay for 11-Deoxycortisol (11DCORT) (AID 2283432); settings: actives raise or lower the signal;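 as to AC50: 11-deoxycortisol secreted into the medium measured by LC-MS/MS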
How it was run: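 Human adrenal H295R cells were prestimulated with 10 uM forskolin for 48 h, then exposed to test chemical (0.1% DMSO final) for 48 h. Medium 11-deoxycortisol was quantified by MTBE extraction and HPLC-MS/MS; bidirectional fitting relative to DMSO.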

[6] = CEETOX_H295R_OHPREG: CeeTox H295R High-throughput Steroidogenesis Assay for OH-Pregnenolone (OHPREG) (AID 2283434); settings: actives raise or lower the signal
How it was run: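 Readout: HPLC-MS/MS of 17alpha-hydroxypregnenolone in medium after 48 h chemical exposure of H295R cells pretreated with forskolin. Values fitted bidirectionally relative to DMSO; chemicals reducing viability to 20–70% were retested after 10-fold dilution.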

[7] = CEETOX_H295R_OHPROG: CeeTox H295R High-throughput Steroidogenesis Assay for OH-Progesterone (OHPROG) (AID 2283435); settings: actives raise or lower the signal;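 as to AC50: 17alpha-hydroxyprogesterone secreted into medium measured by HPLC-MS/MS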
How it was run: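 HPLC-MS/MS quantification of 17alpha-hydroxyprogesterone secreted by H295R cells after 48 h chemical exposure, following 48 h 10 uM forskolin prestimulation. Gain or loss of signal fitted relative to DMSO. Viability checked by MTT in the same wells.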

[8] = CEETOX_H295R_ANDR: CeeTox H295R High-throughput Steroidogenesis Assay for Androstenedione (ANDR) (AID 2283436); settings: actives raise or lower the signal
How it was run: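 Steroidogenesis in H295R adrenal cells after 48 h dosing; androstenedione quantified by LC-MS/MS, with DMSO as negative control and baseline for bidirectional curve fitting.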

[9] = CEETOX_H295R_CORTIC: CeeTox H295R High-throughput Steroidogenesis Assay for Corticosterone (CORTIC) (AID 2283437); settings: actives raise or lower the signal;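 also: corticosterone secreted into medium quantified by mass spectrometry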
How it was run: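 Steps: seed H295R, adhere overnight; 10 uM forskolin 48 h; replace with chemical (0.1% DMSO) 48 h; extract medium with MTBE; quantify corticosterone by HPLC-MS/MS; score bidirectionally vs DMSO.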

[10] = CEETOX_H295R_CORTISOL: CeeTox H295R High-throughput Steroidogenesis Assay for Cortisol (AID 2283438); settings: actives raise or lower the signal;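 also: cortisol secreted into medium quantified by LC-MS/MS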
How it was run: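 Read-out: cortisol in culture medium by reverse-phase C18 HPLC with ESI-positive tandem MS, after MTBE liquid-liquid extraction. Cells: human adrenal H295R, forskolin-primed (10 uM, 48 h) before 48 h chemical exposure in 0.1% DMSO.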

[11] = CEETOX_H295R_DOC: CeeTox H295R High-throughput Steroidogenesis Assay for DOC (AID 2283439); settings: actives raise or lower the signal
How it was run: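 Human adrenocortical H295R cells, passages up to 10, received 10 uM forskolin for 48 h before chemical addition. After another 48 h exposure in 0.1% DMSO, secreted DOC was measured by LC-MS/MS, with gain or loss fitted against DMSO controls.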

[12] = CEETOX_H295R_PROG: CeeTox H295R High-throughput Steroidogenesis Assay for Progesterone (PROG) (AID 2283442); settings: actives raise or lower the signal
How it was run: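 Progesterone read-out: HPLC-MS/MS on MTBE extracts of conditioned medium after 48 h chemical exposure of forskolin-primed (10 uM, 48 h) H295R cells. Gain or loss of signal was fitted relative to DMSO baseline.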

[13] = CEETOX_H295R_TESTO: CeeTox H295R High-throughput Steroidogenesis Assay for Testosterone (TESTO) (AID 2283457); settings: actives raise or lower the signal;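 as to AC50: cells exposed to chemicals for 48 h before medium collection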
How it was run: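 Readout: testosterone quantified by HPLC-MS/MS (C18, ESI positive) after MTBE liquid-liquid extraction of culture medium. Cells were H295R, 48 h chemical exposure per OECD 456 with modifications. Gain or loss of signal fitted relative to DMSO.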

[14] = biological target: Bile acid receptor (Homo sapiens) (UniProt Q96RI1); experiment: OT_FXR_FXRSRC1_1440: Odyssey Thera (OT) 24-hour HEK293T Protein-Complementation Assay for Farnesoid X receptor/SRC-1 Co-activator (AID 2283384; active = hit-call score of the fitted dose curve at least 0.9, where 1 is the maximum)
Sequence of Bile acid receptor (Homo sapiens) (Q96RI1 whole entry, looked up, the tested form may be a part): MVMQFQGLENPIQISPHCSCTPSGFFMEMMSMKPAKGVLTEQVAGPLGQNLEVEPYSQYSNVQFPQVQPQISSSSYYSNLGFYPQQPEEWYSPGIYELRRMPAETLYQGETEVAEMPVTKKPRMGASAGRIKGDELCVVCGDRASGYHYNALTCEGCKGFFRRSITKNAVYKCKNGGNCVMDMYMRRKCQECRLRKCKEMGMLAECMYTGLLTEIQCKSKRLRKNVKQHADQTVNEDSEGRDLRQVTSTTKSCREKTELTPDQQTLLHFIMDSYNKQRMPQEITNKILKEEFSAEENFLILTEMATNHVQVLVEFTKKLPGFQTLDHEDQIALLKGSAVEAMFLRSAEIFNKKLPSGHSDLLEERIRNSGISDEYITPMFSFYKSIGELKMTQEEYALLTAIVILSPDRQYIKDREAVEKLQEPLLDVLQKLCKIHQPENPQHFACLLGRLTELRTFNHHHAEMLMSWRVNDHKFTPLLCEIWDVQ
How it was run: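 Fluorescence readout, 24 h post-dose, HEK293T; FXR and SRC-1 fused to complementary reporter fragments, association reconstitutes signal. Positive-direction fit vs DMSO baseline.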

[15] = ATG_XTT_Cytotoxicity: Cytotoxicity Assessment in the Attagene TRANS-FACTORIAL HepG2 Assay (AID 2283584; active = hit-call score of the fitted dose curve at least 0.9, where 1 is the maximum;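 as to AC50: cells exposed to compound for 24 h before reading; active means loss of viability signal versus DMSO baseline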)
How it was run: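 XTT readout of cell number in transfected HepG2 cells, 24 h post-dosing; DMSO serves as negative control and baseline, with activity taken as loss of viability signal.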

[16] = TOX21_p53_BLA_p2_viability: Viability Assessment in the Tox21 HCT-116 p53 Agonism Beta-lactamase Assay, Phase 2 (AID 2283591; active = hit-call score of the fitted dose curve at least 0.9, where 1 is the maximum;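 also: compound exposure lasted 16 h at 37 °C; actives lower the ATP signal meaning cytotoxicity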)
How it was run: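 HCT-116 p53-bla cells (4000/well) rested 5 h at 37C, then received compounds in DMSO (217-fold dilution) for 16 h at 37C, 5% CO2. After the CCF4 read, CellTiter-Glo was added; ATP luminescence was read after 30 min at room temperature.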

[17] = CEETOX_H295R_ESTRADIOL: CeeTox H295R High-throughput Steroidogenesis Assay for Estradiol (AID 2283440); settings: actives raise or lower the signal;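 also: estradiol secreted into medium quantified by LC-MS/MS after dansyl derivatisation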
How it was run: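 H295R, 48 h forskolin (10 uM) prestim → 48 h compound, 0.1% DMSO final. Estradiol in medium: MTBE extraction, dansyl chloride derivatization, LC-MS/MS. Fit bidirectional vs DMSO baseline; MTT viability in same wells.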

[18] = CEETOX_H295R_ESTRONE: CeeTox H295R High-throughput Steroidogenesis Assay for Estrone (AID 2283441); settings: actives raise or lower the signal;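 also: estrone secreted into medium measured by LC-MS/MS after dansyl derivatization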
How it was run: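 Forskolin-stimulated H295R cells are treated 48 h with chemical, and estrone in the medium is measured by LC-MS/MS. Activity is fitted in both directions relative to DMSO controls, with chemicals diluted until MTT viability reaches at least 70%.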

[19] = biological target: Bile acid receptor (Homo sapiens) (UniProt Q96RI1); experiment: OT_FXR_FXRSRC1_0480: Odyssey Thera (OT) 8-hour HEK293T Protein-Complementation Assay for Farnesoid X receptor/SRC-1 Co-activator (AID 2283383; active = hit-call score of the fitted dose curve at least 0.9, where 1 is the maximum)
How it was run: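 Fluorescence intensity read-out, 8 h post-dose, HEK293T protein-fragment complementation; FXR bait and SRC-1 prey each linked to reporter fragments. Activity scored as signal increase over DMSO negative control.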

[20] = biological target: Peroxisome proliferator-activated receptor gamma (Homo sapiens) (UniProt P37231); experiment: OT_PPARg_PPARgSRC1_1440: Odyssey Thera (OT) 24-hour Protein-Complementation Assay for Peroxisome Proliferator-activated Receptor Gamma/ SRC-1 Co-activator (AID 2283388; active = hit-call score of the fitted dose curve at least 0.9, where 1 is the maximum;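 also: nuclear to cytoplasmic ratio of reconstituted Venus YFP fluorescence in fixed imaged cells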)
How it was run: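 Readout: nuclear-to-cytoplasmic 488 nm fluorescence ratio, ≥350 cells per image, 8 images per well, after 24 h compound exposure of HEK293T expressing PPARg/SRC-1 split-YFP fusions. Activity fitted in positive direction against DMSO.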

Measured: AC50

CCCCC/C=C\CCC=O
inactive: [1] | [2] | [3] | [4] | [5] | [6] | [7] | [8] | [9] | [10] | [11] | [12] | [13]

NC(=O)N=NC(N)=O
inactive: [1] | [14] | [4] | [15] | [16]
active: [2] 12.1 µM

Oc1ccc(Cl)cc1Cc1cc(Cl)ccc1O
inactive: [1] | [2] | [4] | [6] | [7] | [8] | [9] | [10] | [11] | [17] | [18] | [12] | [13]
active: [3] 11.2 µM | [5] 6.93 µM | [15] 27 µM

CC(C)c1ccc2c(C(C)C)cc(C(C)C)c(S(=O)(=O)O)c2c1
inactive: [1] | [2] | [19] | [4] | [15] | [16]

Cc1ccc(C(C)(C)C)cc1
inactive: [1] | [2] | [3] | [4] | [15]

CC(C)(C)c1ccc(-c2ccc(C(C)(C)C)cc2)cc1
active: [19] 33.5 µM | [14] 76.6 µM | [3] 78.3 µM
inactive: [1] | [2] | [4]

CCOC(=O)Cc1cccc2ccccc12
inactive: [1] | [2] | [3] | [4] | [9] | [10] | [17] | [18] | [16]
active: [5] 34.3 µM | [6] 61.3 µM | [7] 40.1 µM | [11] 30.8 µM | [12] 24.9 µM

O=C(OCC1CCC2OC2C1)C1CCC2OC2C1 (stereo not given)
inactive: [1] | [2] | [3] | [4] | [15] | [16]

Cc1ccc(N/N=c2\c(=O)cc/c(=N/Nc3ccc(S(=O)(=O)O)cc3)c2=O)c(C)c1
inactive: [1] | [2] | [4] | [16]

COC(=O)c1c(C)cc(O)c(C)c1O
inactive: [1] | [2] | [4] | [6] | [17] | [18] | [15] | [16]
active: [7] 26.3 µM | [12] 59.5 µM

S=C(NC1CCCCC1)NC1CCCCC1
inactive: [5] | [6] | [7] | [9] | [10] | [11] | [17] | [18] | [12] | [15]

C=C1C2CCC(C2)C1(C)C (stereo not given)
inactive: [1] | [2] | [4] | [20] | [15] | [16]

C=COCCCC
inactive: [5] | [6] | [7] | [8] | [9] | [10] | [11] | [17] | [18] | [12] | [13] | [15]

Cn1c([N+](=O)[O-])cnc1COC(N)=O
inactive: [1] | [2] | [3] | [4] | [16]

O=C(c1ccccc1)C1CCC1
inactive: [1] | [2] | [4] | [15]

CC1=CC[C@H]2C[C@@H]1C2(C)C
active: [1] 93.4 µM | [2] 93.6 µM
inactive: [3] | [4] | [16]

C=CC(=O)NC(C)(C)CS(=O)(=O)O
inactive: [1] | [2] | [4] | [20] | [15] | [16]

O=C(Nc1ccccc1SSc1ccccc1NC(=O)c1ccccc1)c1ccccc1
inactive: [5] | [6] | [7] | [9] | [10] | [11] | [17] | [18] | [12]

O=C(C=Cc1ccccc1)OCc1ccccc1
active: [6] 50 µM | [7] 50 µM | [9] 36.2 µM | [12] 14.6 µM
inactive: [1] | [2] | [4] | [5] | [10] | [11] | [17] | [18] | [15] | [16]

CCCc1ccc(OC)cc1
inactive: [1] | [2] | [4] | [15]

CC(=O)OC(C)C
active: [1] 69.2 µM
inactive: [2] | [4] | [15] | [16]

O=C1CCCC1
inactive: [2] | [3] | [4] | [15] | [16]
active: [1] 48.4 µM

CC(C)=CCC[C@H](C)CCO
inactive: [1] | [2] | [3] | [20] | [15]

CCCCCCC1(C)CCC(=O)O1 (stereo not given)
inactive: [1] | [2] | [4] | [15]

Cc1ccc(C(C)c2ccc(C)c(C)c2)cc1C
inactive: [1] | [2] | [5] | [9] | [10] | [11] | [17] | [18] | [15]
active: [3] 76.4 µM | [6] 42.5 µM | [7] 31.9 µM | [12] 40.9 µM

NC(CO)(CO)CO
inactive: [1] | [2] | [3] | [4] | [15] | [16]

CCCCNc1ccc(NCCCC)c2c1C(=O)c1ccccc1C2=O
active: [7] 0.164 µM | [12] 0.208 µM
inactive: [5] | [6] | [8] | [9] | [10] | [11] | [17] | [18] | [13] | [15]

COCc1c(C(C)C)nc(C(C)C)c(/C=C/[C@@H](O)C[C@@H](O)CC(=O)O)c1-c1ccc(F)cc1
active: [5] 0.0173 µM | [6] 0.00141 µM | [7] 0.0173 µM | [8] 0.0224 µM | [9] 0.0139 µM | [11] 0.0107 µM | [12] 0.0067 µM | [13] 0.0187 µM
inactive: [10] | [17] | [18] | [15] | [16]
